The values below come from the antibiotic and cytotoxicity screens of Wong et al. (2023).

The whole screen tested about 39,000 compounds, of which about 3,300 (8.5%) were called active. What follows is part of a selection rich in actives, with near analogues and random picks from the rest.

The assay concerns HepG2. Nature of the assay: cytotoxicity call (relative viability < 0.9). Particulars: 10 µM.
`COc1ccc(NC(=O)Nc2ccc3c(c2)C(=O)N([C@@H](C)CO)C[C@H](C)[C@@H](CN(C)Cc2ccc(C(F)(F)F)cc2)OCCCC[C@@H](C)O3)cc1`: the cytotoxicity call is “active”. The same measure for `Cc1ccc(S(=O)(=O)Nc2ccc3c(c2)C(=O)N([C@H](C)CO)C[C@@H](C)[C@@H](CN(C)Cc2ccc(Cl)c(Cl)c2)OCCCC[C@H](C)O3)cc1`: “inactive”. The same measure for `COc1ccc2c3c(ccc2c1)-c1[nH]c2ccccc2c1CC3`: “inactive”; for `O=C(C[C@@H]1CC[C@H]2[C@@H](COC[C@H](O)CN2C(=O)Nc2ccc(C(F)(F)F)cc2)O1)NCCc1ccncc1`: “inactive”.

As to `Cl.Cl.N=C(NCCCCCCNC(=N)NC(=N)Nc1ccc(Cl)cc1)NC(=N)Nc1ccc(Cl)cc1`, the cytotoxicity call is “active”. `COc1ccc(S(=O)(=O)Nc2ccc3c(c2)C(=O)N([C@H](C)CO)C[C@@H](C)[C@H](CN(C)C(=O)Nc2ccc(C(F)(F)F)cc2)OCCCC[C@@H](C)O3)cc1`: the cytotoxicity call is “inactive”.

For the molecule `Cc1ccc(-n2nc(C(C)(C)C)cc2NC(=O)Nc2ccc(OCCN3CCOCC3)c3ccccc23)cc1`, the cytotoxicity call is “active”.

Take `C[C@@H]1CN([C@H](C)CO)C(=O)Cc2cc(NS(=O)(=O)c3cccs3)ccc2O[C@@H]1CN(C)S(C)(=O)=O`: the cytotoxicity call is “inactive”.

For the molecule `O=C(Nc1cc(Cl)cc(Cl)c1O)c1c(O)c(Cl)cc(Cl)c1Cl`, the cytotoxicity call is “inactive”.

`C[C@@H]1CN([C@@H](C)CO)S(=O)(=O)c2ccc(C#CC3CC3)cc2O[C@H]1CN(C)Cc1ccccc1F`: the cytotoxicity call was “inactive”.

Take `C[C@@H]1CN([C@H](C)CO)C(=O)c2cc(NS(=O)(=O)c3cccs3)ccc2O[C@@H]1CN(C)Cc1ccc(Oc2ccccc2)cc1`: the cytotoxicity call was “active”.

For the molecule `C[C@@H]1CN([C@H](C)CO)C(=O)c2cccc(NS(=O)(=O)c3cn(C)cn3)c2O[C@H]1CN(C)CC1CC1`, the cytotoxicity call is “inactive”. In the case of `CC1=C(CCC(=O)O)c2cc3[nH]c(cc4nc(cc5[nH]c(cc1n2)c(C)c5C(C)O)C(C)=C4C(C)O)c(C)c3CCC(=O)O` (centres undefined), the cytotoxicity call is “active”. As to `CC(C)NC(=O)Nc1ccc2c(c1)C(=O)N([C@H](C)CO)C[C@@H](C)[C@@H](CN(C)C(=O)Nc1ccc(C(F)(F)F)cc1)OCCCC[C@@H](C)O2`, the cytotoxicity call is “active”. To `C[C@H]1CN([C@@H](C)CO)C(=O)c2cc(NS(=O)(=O)c3ccc(F)cc3)ccc2O[C@@H]1CN(C)Cc1ccc(Oc2ccccc2)cc1` belongs “inactive”. Regarding `COC(=O)[C@H](Cc1ccccc1)N1CC(/C=C/C2CC2)=C[C@@H]1[C@@H](O)CCn1cc(-c2ccc(C(=O)NO)cc2)nn1`, the cytotoxicity call is “inactive”. To `Cc1cc(C(=O)Nc2cccc3c2O[C@@H](CN(C)Cc2ccc4c(c2)OCO4)[C@@H](C)CN([C@@H](C)CO)C3=O)n(C)n1` belongs “inactive”; to `C[C@@H]1CN([C@@H](C)CO)C(=O)c2cc(/C=C/c3ccccc3)cnc2O[C@H]1CN(C)C(=O)CN1CCOCC1`, “inactive”. The same measure for `COc1ccc([Si](C)(C)[C@H]2[C@H](CCn3cc(CCO)nn3)O[C@@]3(C(=O)N(Cc4cccc(N5C(=O)c6cccc7cccc5c67)c4)c4ccccc43)[C@@H]2C)cc1`: “inactive”; for `CC(=O)N(C)C[C@H]1Oc2ncc(C#C[C@@H](C)O)cc2C(=O)N([C@@H](C)CO)C[C@H]1C`: “inactive”. To `C[C@H]([C@@H](N)C(=O)N[C@H](C(=O)O)[C@H]1O[C@@H](n2ccc(O)cc2=O)[C@@H](O)[C@H]1O)[C@@H](C)c1ccc(O)cn1` belongs “inactive”; to `O=C(CN1CCOCC1)NCC[C@H]1CC[C@@H](NC(=O)c2ccccc2F)[C@@H](CO)O1`, “inactive”. Regarding `C[C@@H]1CCCCO[C@@H](CN(C)S(=O)(=O)c2ccccc2)[C@@H](C)CN([C@H](C)CO)C(=O)c2cc(NC(=O)Nc3ccc(C(F)(F)F)cc3)ccc2O1`, the cytotoxicity call was “inactive”. To `O=C(CCCCCCC(=O)Nc1ccc([C@H]2O[C@H](CSc3nc(-c4ccccc4)c(-c4ccccc4)o3)C[C@H](c3ccc(NC(=O)CCCCCCC(=O)NO)cc3)O2)cc1)NO` belongs “inactive”. To `COc1ccc(COC[C@@]23Oc4ccccc4[C@@H](NC(=S)N2C)[C@H]3CO[Si](C)(C)C(C)(C)C)cc1` belongs “active”; to `C[C@@H]1CN([C@H](C)CO)C(=O)Cc2cc(NC(=O)Nc3ccc(F)cc3)ccc2O[C@@H]1CN(C)Cc1ccc(-c2ccccc2)cc1`, “inactive”. To `C[C@H]1CNC(=O)[C@@H](CC(=O)N(CCOC(=O)NCCCCCC(=O)NO)Cc2ccccc2)C/C=C/CC[C@H](NC(=O)OC(C)(C)C)C(=O)O1` belongs “inactive”; to `O=c1cc(-c2ccccc2)oc2cc(O)ccc12`, “inactive”. Turning to `C[C@@H]1CN([C@@H](C)CO)C(=O)c2cc(NS(=O)(=O)c3cn(C)cn3)ccc2O[C@@H](C)CCCCO[C@H]1CN(C)S(=O)(=O)c1cccs1`, the cytotoxicity call was “inactive”. To `C[C@@H]1CCCCO[C@@H](CN(C)Cc2ccc(C(F)(F)F)cc2)[C@H](C)CN([C@H](C)CO)C(=O)c2cc(NC(=O)Nc3ccccc3)ccc2O1` belongs “active”; to `C[C@H]1CN([C@@H](C)CO)C(=O)c2cc(Br)cnc2O[C@@H]1CN(C)C(=O)Nc1ccc(F)cc1`, “inactive”. The same measure for `C[C@@H]1CN([C@H](C)CO)C(=O)c2cc(NC(=O)NC3CCCCC3)ccc2O[C@@H](C)CCCCO[C@@H]1CN(C)Cc1ccccc1`: “inactive”.

On to `C[C@H]1CN([C@@H](C)CO)C(=O)c2cc(C#CCN(C)C)cnc2O[C@H]1CN(C)C(=O)c1cnccn1`, for which the cytotoxicity call is “inactive”. The same measure for `C[C@@H]1CCCCO[C@@H](CN(C)CC2CC2)[C@H](C)CN([C@H](C)CO)C(=O)c2cc(NS(C)(=O)=O)ccc2O1`: “inactive”. To `C[C@@H]1CCCCO[C@H](CN(C)C(=O)NC2CCCCC2)[C@@H](C)CN([C@@H](C)CO)C(=O)c2cc(NC(=O)NC3CCCCC3)ccc2O1` belongs “inactive”; to `C[C@H]1CN([C@@H](C)CO)C(=O)Cc2cc(NC(=O)Nc3ccc(F)cc3)ccc2O[C@@H]1CN(C)Cc1ccc(C(F)(F)F)cc1`, “inactive”. To `Cc1ccc(S(=O)(=O)N[C@@H](Cc2ccccc2)C(=O)NCCCn2cc(-c3ccc(C(=O)NO)s3)nn2)cc1` belongs “inactive”.

In the case of `CCOC(=O)C(C#N)C1=NCCC1` (centres undefined), the cytotoxicity call is “inactive”. To `C[C@@H]1CN([C@H](C)CO)C(=O)c2cc(NC(=O)c3ccccc3)ccc2O[C@@H](C)CCCCO[C@@H]1CN(C)Cc1ccc(Cl)c(Cl)c1` belongs “active”. `CCOCc1c[nH]c(=O)[nH]c1=O`: the cytotoxicity call was “inactive”. On to `COc1ccc(CN(C)C[C@H]2OCCCC[C@@H](C)Oc3ccc(NC(=O)NC4CCCCC4)cc3C(=O)N([C@H](C)CO)C[C@@H]2C)cc1`, for which the cytotoxicity call was “inactive”. The same measure for `CCCNC(=O)Nc1ccc2c(c1)OC[C@@H](C)N(C(=O)C1CCOCC1)C[C@H](C)[C@@H](OC)CN(C)C2=O`: “inactive”; for `C[C@@H]1CCCCO[C@H](CN(C)S(=O)(=O)c2cccs2)[C@@H](C)CN([C@H](C)CO)C(=O)c2cc(NC(=O)Cc3ccccc3)ccc2O1`: “inactive”; for `Nc1ncn([C@@H]2O[C@H](CO)[C@@H](O)[C@H]2O)c(=O)n1`: “active”. To `C[C@@H]1CN([C@H](C)CO)C(=O)c2cc(C#Cc3ccccc3F)cnc2O[C@@H]1CN(C)S(=O)(=O)c1ccccc1` belongs “inactive”. For the molecule `C[C@H](CO)N1C[C@H](C)[C@@H](CN(C)Cc2ccc3c(c2)OCO3)Oc2ccc(NC(=O)Nc3cccc4ccccc34)cc2C1=O`, the cytotoxicity call is “inactive”. On to `C[C@@H]1CN([C@@H](C)CO)C(=O)c2cc(NC(=O)CCCCCC(=O)Nc3ccccc3N)ccc2O[C@H]1CN(C)S(=O)(=O)c1cn(C)cn1`, for which the cytotoxicity call was “inactive”. Turning to `O=C(CN1CCOCC1)N[C@H]1CC[C@@H](CCn2cc(C3CC3)nn2)O[C@H]1CO`, the cytotoxicity call is “active”. To `C[C@H]1CN([C@@H](C)CO)C(=O)c2cccc(NC(=O)c3ccc(-c4nccs4)cc3)c2O[C@@H]1CN(C)Cc1ccc2c(c1)OCO2` belongs “inactive”; to `C[C@H]1CN([C@@H](C)CO)C(=O)c2cccc(NC(=O)c3ccc(-c4nccs4)cc3)c2O[C@@H]1CN(C)C(=O)Nc1cccc2ccccc12`, “inactive”; to `C[C@H]1CN([C@@H](C)CO)C(=O)c2cccc(NC(=O)c3ccncc3)c2O[C@@H]1CN(C)Cc1ccc2c(c1)OCO2`, “inactive”. The same measure for `COCC#Cc1ccc2c(c1)O[C@@H](CN(C)C(=O)c1ccccc1F)[C@@H](C)CN([C@@H](C)CO)S2(=O)=O`: “inactive”; for `COc1ccc(S(=O)(=O)Nc2ccc3c(c2)C(=O)N([C@H](C)CO)C[C@H](C)[C@@H](CN(C)Cc2ccc(Cl)c(Cl)c2)OCCCC[C@@H](C)O3)cc1`: “active”; for `Cn1cnc(S(=O)(=O)N2C[C@H](O)COC[C@H]3O[C@@H](CC(=O)NCc4cc(F)cc(F)c4)CC[C@@H]32)c1`: “inactive”. Turning to `C[C@@H]1CCCCO[C@H](CN(C)S(=O)(=O)c2ccc(Cl)cc2)[C@H](C)CN([C@@H](C)CO)C(=O)c2cc(NC(=O)CCC(F)(F)F)ccc2O1`, the cytotoxicity call was “inactive”. In the case of `C[C@@H]1CN([C@H](C)CO)C(=O)Cc2cc(NC(=O)Cc3ccccc3)ccc2O[C@@H]1CN(C)S(=O)(=O)c1ccc(F)cc1`, the cytotoxicity call was “inactive”.

As for `C[C@@H]1CN([C@@H](C)CO)S(=O)(=O)c2ccc(C#Cc3ccccc3F)cc2O[C@@H]1CN(C)CC1CC1`, the cytotoxicity call was “inactive”. The same measure for `Cc1ccc(S(=O)(=O)N(C)C[C@@H]2OCCCC[C@H](C)Oc3ccc(NS(=O)(=O)c4ccc(F)cc4)cc3C(=O)N([C@H](C)CO)C[C@@H]2C)cc1`: “active”. To `C[C@@H]1CN([C@@H](C)CO)C(=O)c2cccc(NC(=O)Nc3ccccc3)c2O[C@H]1CN(C)Cc1ccc(-c2ccccc2)cc1` belongs “inactive”. To `C[C@@H]1CN([C@@H](C)CO)C(=O)c2cccc(NC(=O)Nc3ccc(F)cc3)c2O[C@@H]1CN(C)Cc1ccc(Cl)c(Cl)c1` belongs “inactive”; to `C[C@H]1CCCCO[C@H](CN(C)CC2CC2)[C@@H](C)CN([C@@H](C)CO)C(=O)c2cc(NC(=O)Nc3ccc(C(F)(F)F)cc3)ccc2O1`, “inactive”.

Regarding `COc1ccc(S(=O)(=O)N(C)C[C@H]2Oc3c(NC(=O)Nc4cccc5ccccc45)cccc3C(=O)N([C@@H](C)CO)C[C@H]2C)cc1`, the cytotoxicity call is “inactive”.

Regarding `CS(=O)(=O)N1CCN(Cc2cc3nc(-c4cccc5n[nH]cc45)nc(N4CCOCC4)c3s2)CC1`, the cytotoxicity call is “active”. To `COc1cccc(OCc2ccc(Cn3nc(NC(=O)Nc4c(OC)cccc4OC)c4ccccc43)cc2)c1` belongs “inactive”; to `C[C@@H]1CN([C@H](C)CO)C(=O)c2cccc(NC(=O)Nc3ccc(C(F)(F)F)cc3)c2O[C@H]1CN(C)C(=O)Nc1ccc(C(F)(F)F)cc1`, “inactive”.
